Z-score and composite z-score data for 13 molecules are collected here from PubChem BioAssay.

The structures appear in SMILES notation. Calls of active or inactive are those of the source.

Assay [1] can be described thus: optical density shifts of acrAB sulA E. coli – strain DRC41, OD650, 48 h, E. coli filamentation inducer project, primary screen (AID 1152).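 Note: E. coli MC1000 strain DRC41 lacking acrAB efflux pump and sulA.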 The note with it: higher = more signal, called active from +8 up or from −8 down.
The nature of assay [2]: probe aLefty1 binding on compound microarray – biochemical, small-molecule microarray, 635/667 nm fluorescence, primary screen (AID 1153).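 Note: score merges spot fluorescence with signal-to-noise ratio from the scanned slide images.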 The note with it: higher = more signal.
Assay [3] is described as follows: plasmodial surface anion channel blockers, osmotic lysis – cell-based, P. falciparum Indochina, OD700, 1 h, primary screen (AID 1154). The note with it: P. falciparum Indochina infected RBC osmotic lysis, higher = more signal, called active from +8 up or from −8 down.
The nature of assay [4]: plasmodial surface anion channel blockers, osmotic lysis – cell-based, P. falciparum Indochina, OD700, 2 h, primary screen (AID 1155).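 Note: lysis reports solute entry through the parasite surface anion channel PSAC.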 The note with it: P. falciparum Indochina infected erythrocytes, higher = more signal, called active from +8 up or from −8 down.
Assay [5] can be described thus: changes in parasitized red cell lysis, either direction – P. falciparum Indochina, OD700, 3 h, PSAC antagonist project, primary screen (AID 1156). The note with it: P. falciparum-infected erythrocytes, osmotic lysis, higher = more signal, called active from +8 up or from −8 down.
Assay [6] is described as follows: plasmodial surface anion channel blockers, osmotic lysis – cell-based, P. falciparum Indochina, OD700, 18 h, primary screen (AID 1157). The note with it: P. falciparum Indochina infected erythrocytes, osmotic lysis OD700, 18 h; higher = more signal, called active from +8 up or from −8 down.
The nature of assay [7]: S6 kinase pathway phospho-S6 level changes – cell-based, A549, cytoblot, luminescence, serum-stimulated, primary screen (AID 1158).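 Note: serum-stimulated A549 lung adenocarcinoma cells; signal is phosphorylated S6 detected by cytoblot immunostaining with HRP secondary.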 The note with it: 5 h, higher = more signal.
The target of assay [8] is NADPH oxidase 2 (Homo sapiens) (UniProt P04839). The assay is described as follows: compounds shifting NOX2 Amplex Red fluorescence – cell-based, HEK293-NOX2, PMA-stimulated, NOX inhibitor project, primary screen (AID 1159). Note: test concentration not given here. The note with it: 45 min, higher = more signal, called active from +8 up or from −8 down.
Sequence of NADPH oxidase 2 (Homo sapiens) (P04839 whole entry, looked up): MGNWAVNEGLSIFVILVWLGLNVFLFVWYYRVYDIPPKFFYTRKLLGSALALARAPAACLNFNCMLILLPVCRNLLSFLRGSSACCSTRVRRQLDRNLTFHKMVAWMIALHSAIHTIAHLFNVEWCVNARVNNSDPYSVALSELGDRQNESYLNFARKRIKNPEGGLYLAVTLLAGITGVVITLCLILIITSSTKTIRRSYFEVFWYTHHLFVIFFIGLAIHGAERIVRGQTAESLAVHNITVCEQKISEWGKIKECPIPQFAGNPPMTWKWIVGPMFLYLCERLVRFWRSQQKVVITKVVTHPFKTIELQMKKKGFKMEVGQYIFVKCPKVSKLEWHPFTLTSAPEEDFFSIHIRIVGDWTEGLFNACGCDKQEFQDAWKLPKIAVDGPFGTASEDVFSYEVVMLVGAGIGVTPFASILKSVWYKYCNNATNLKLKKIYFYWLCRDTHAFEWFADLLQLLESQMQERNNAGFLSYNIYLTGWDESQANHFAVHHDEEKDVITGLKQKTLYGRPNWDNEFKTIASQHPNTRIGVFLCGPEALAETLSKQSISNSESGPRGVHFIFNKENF
Assay [9] has as its target NADPH oxidase 4 (Homo sapiens) (UniProt Q9NPH5). The assay is described as follows: compounds shifting NOX4 Amplex Red fluorescence – cell-based, HEK293-NOX4, tetracycline-induced, NOX inhibitor project, primary screen (AID 1160). The note with it: HEK293-NOX4, Amplex Red H2O2 fluorescence, 45 min; higher = more signal, called active from +8 up or from −8 down.
Assay [10] addresses NADPH oxidase 5 (Homo sapiens) (UniProt Q96PH1). The assay is described as follows: compounds shifting NOX5 Amplex Red fluorescence – cell-based, HEK293-NOX5, NOX inhibitor project, primary screen (AID 1161). The note with it: HEK293-NOX5, ionomycin, 45 min, higher = more signal.

Sequence of NADPH oxidase 5 (Homo sapiens) (Q96PH1 whole entry, looked up): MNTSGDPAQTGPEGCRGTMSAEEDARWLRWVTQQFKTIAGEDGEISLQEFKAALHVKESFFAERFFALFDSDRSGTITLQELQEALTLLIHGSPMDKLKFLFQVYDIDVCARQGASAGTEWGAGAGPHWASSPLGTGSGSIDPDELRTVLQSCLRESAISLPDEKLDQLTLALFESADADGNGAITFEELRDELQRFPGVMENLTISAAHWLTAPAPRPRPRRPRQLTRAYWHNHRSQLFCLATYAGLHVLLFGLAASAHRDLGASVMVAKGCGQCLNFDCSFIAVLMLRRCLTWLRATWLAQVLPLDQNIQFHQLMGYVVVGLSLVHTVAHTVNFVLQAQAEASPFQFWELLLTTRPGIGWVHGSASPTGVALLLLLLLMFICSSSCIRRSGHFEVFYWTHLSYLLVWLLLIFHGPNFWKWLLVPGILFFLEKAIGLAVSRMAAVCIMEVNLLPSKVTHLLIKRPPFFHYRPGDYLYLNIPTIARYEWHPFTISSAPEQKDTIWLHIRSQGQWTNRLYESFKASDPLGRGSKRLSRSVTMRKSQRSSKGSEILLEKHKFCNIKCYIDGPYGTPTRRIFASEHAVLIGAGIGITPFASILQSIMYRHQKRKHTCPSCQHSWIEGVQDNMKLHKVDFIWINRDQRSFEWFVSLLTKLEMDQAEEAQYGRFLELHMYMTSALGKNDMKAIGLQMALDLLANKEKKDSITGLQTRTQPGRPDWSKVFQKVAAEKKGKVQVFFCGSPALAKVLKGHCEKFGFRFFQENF
Sequence of NADPH oxidase 4 (Homo sapiens) (Q9NPH5 whole entry, looked up): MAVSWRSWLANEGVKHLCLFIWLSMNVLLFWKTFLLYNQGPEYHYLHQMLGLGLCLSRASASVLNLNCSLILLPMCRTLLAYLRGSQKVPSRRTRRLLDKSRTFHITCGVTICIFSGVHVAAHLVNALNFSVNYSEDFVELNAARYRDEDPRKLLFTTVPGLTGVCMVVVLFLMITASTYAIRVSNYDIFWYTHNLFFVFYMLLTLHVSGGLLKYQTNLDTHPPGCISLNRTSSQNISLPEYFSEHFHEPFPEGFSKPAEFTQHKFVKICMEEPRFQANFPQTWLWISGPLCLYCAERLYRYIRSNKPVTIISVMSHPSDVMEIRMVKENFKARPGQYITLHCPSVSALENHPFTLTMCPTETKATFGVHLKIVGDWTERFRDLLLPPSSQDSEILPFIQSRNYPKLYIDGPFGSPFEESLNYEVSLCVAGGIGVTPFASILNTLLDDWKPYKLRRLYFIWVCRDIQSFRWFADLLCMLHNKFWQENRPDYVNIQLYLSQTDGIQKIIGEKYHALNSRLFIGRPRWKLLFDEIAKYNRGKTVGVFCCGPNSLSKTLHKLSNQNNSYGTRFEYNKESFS

`O=C1O[C@@H](c2ccccc2)[C@@H](c2ccccc2)N2[C@@H](c3ccccc3OCCO)[C@]3(C(=O)Nc4ccc(C#CC5(O)CCCCCC5)cc43)[C@@H](C(=O)NC[C@H](O)c3ccccc3)[C@H]12`: the z-score in assay [1] is -0.95 (inactive); in [3] it was 1.87 (inactive); in assay [4] it was 1.98 (inactive); in assay [5], -1.02 (inactive); in assay [6] it was 1.49 (inactive); in assay [7], -0.308. In addition, the z-score in assay [8] is 2.02 (inactive); in assay [9], 0.973 (inactive); in assay [10], 2.17. In assay [2], the composite z-score came out at 1.38.
For `CCCC[C@@H]1C[C@H]1[C@@H](NC(=O)c1ccccc1)c1ccc(-c2ccccc2)cc1`, the z-score was -1.66 (inactive) in assay [1]; 11.5 (active) in assay [3]; 1.95 (inactive) in assay [4]; 1.57 (inactive) in assay [5]; 1.16 (inactive) in assay [6]; 0.319 in assay [7]. In addition, the z-score is -1.68 (inactive) in assay [8], -2.79 (inactive) in [9] and 0.666 in assay [10]. This molecule had a composite z-score in assay [2] of 0.212.
On to `O=C(NCC(F)(F)F)[C@@H]1c2ccccc2C(=O)N(Cc2ccccc2)[C@H]1c1ccc(CO)cc1`, for which the z-score in [1] is 0.467 (inactive); in [3] it was 0.878 (inactive); in assay [4], -0.453 (inactive); in assay [5], 0.239 (inactive); in [6], -0.406 (inactive); in assay [7], -0.325. The z-score in assay [8] is -0.489 (inactive); in [9], 0.597 (inactive); in assay [10], -0.601. In assay [2], the composite z-score is -0.147.
Regarding `O=C1OCCC/C=C\[C@H]2OC34C=CCN(Cn5nnc6ccccc65)C(=O)[C@H]3N(CCCO)C(=O)[C@@H]4C12` (stereo not given in full), the z-score in [1] was 0.0048 (inactive); in assay [3] it was 1.16 (inactive); in [4] it was 0.614 (inactive); in [5] it was -0.443 (inactive); in assay [6], 0.261 (inactive); in [7], 1.16. For the same molecule, the z-score in assay [8] was 0.821 (inactive); in [9] it was 0.689 (inactive); in assay [10], 2.02. The composite z-score in assay [2] was 0.123.
`O=C1C2C=CC(C(O)c3cccc4ccccc34)N(n3cnnc3)C2C(=O)N1Cc1ccccc1` (stereo not given): the z-score in [1] is -1.53 (inactive); in [3], -0.0851 (inactive); in [4], 0.327 (inactive); in assay [5] it was 0.282 (inactive); in assay [6], 0.339 (inactive); in assay [7], -0.711. Besides, the z-score in assay [8] is -0.154 (inactive); in [9] it was 0.0285 (inactive); in assay [10], -0.879. Also, the composite z-score in [2] was 1.69.
As for `CCCCCCCCCCC(O)C1C=CC2C(=O)N(c3ccccc3)C(=O)C2N1Nc1ccc([N+](=O)[O-])cc1` (stereo not given), the z-score was -1.14 (inactive) in assay [1]; 5.24 (inactive) in [3]; 2.56 (inactive) in [4]; -1.8 (inactive) in [5]; 2.11 (inactive) in assay [6]; -0.235 in assay [7]. Also, the z-score in assay [8] was 0.309 (inactive); in [9], -0.243 (inactive); in assay [10], 0.627. This molecule also gave a composite z-score in assay [2] of 0.315.
`CCCNC(=O)[C@@]1(C)c2ccccc2C(=O)N(C(C)C)[C@H]1c1ccc(CO)cc1`: the z-score was -0.374 (inactive) in assay [1]; 4.24 (inactive) in assay [3]; -0.445 (inactive) in assay [4]; 2.44 (inactive) in assay [5]; -0.804 (inactive) in assay [6]; 2.12 in assay [7]. For the same molecule, the z-score is -2.39 (inactive) in assay [8], -2.3 (inactive) in assay [9] and -3.6 in [10]. In addition, the composite z-score in [2] amounted to 0.0371.
In the case of `CC1CC/C=C\[C@H]2OC34C=CCN(CCN5CCOCC5)C(=O)[C@H]3N(CCCCCO)C(=O)[C@@H]4C2C(=O)O1` (stereo not given in full), the z-score in assay [1] was -0.346 (inactive); in assay [3], 0.851 (inactive); in [4] it was 0.618 (inactive); in assay [5], 0.007 (inactive); in assay [6] it was 0.257 (inactive); in [7] it was 0.165. The z-score in [8] was 0.545 (inactive); in assay [9], -0.277 (inactive); in [10], 1.03. The molecule also came in with a composite z-score in assay [2] of -0.409.
For `C=C(CCCC)C(=O)CC[C@@H](OC(=O)c1ccccc1-c1ccccc1C(=O)O)c1ccc(CO)o1`, the z-score is -0.467 (inactive) in [1]; 1.6 (inactive) in [3]; 0.228 (inactive) in assay [4]; 1.19 (inactive) in assay [5]; 0.161 (inactive) in assay [6]; -0.946 in assay [7]. The z-score in [8] was 1.35 (inactive); in assay [9] it was -0.203 (inactive); in [10], -0.475. Moreover, the composite z-score in assay [2] worked out at 0.379.
For the molecule `Cc1cccc(/C=C/C=O)c1`, the z-score in [1] is 0.595 (inactive); in [3], 0.118 (inactive); in assay [4] it was -0.557 (inactive); in assay [5] it was 0.565 (inactive); in assay [6] it was -0.212 (inactive); in [7] it was -0.57. Further, the z-score is -0.0862 (inactive) in assay [8], 0.0658 (inactive) in assay [9] and 1.56 in [10]. The composite z-score in [2] was -0.0479.
On to `COc1ccc(C(=O)Nc2cccc(CN3C(=O)[C@@]4(O[C@@H](CC(=O)N5Cc6ccccc6C[C@H]5CO)[C@H]([Si](C)(C)c5ccc(OC)cc5)[C@H]4C)c4ccccc43)c2)cc1`, for which the z-score is -0.333 (inactive) in assay [1]; 4.24 (inactive) in [3]; 1.49 (inactive) in assay [4]; 0.712 (inactive) in assay [5]; 0.768 (inactive) in assay [6]; 1.33 in assay [7]. Also, the results for the z-score in assay [8], in assay [9] and in assay [10] were -1.03 (inactive), 0.0938 (inactive) and -0.713, respectively. Moreover, the composite z-score in assay [2] came to 0.139.
`COCCOC(=O)N1C(=O)[C@@]2(c3cc(C#CCC(C(=O)OC)C(=O)OC)ccc31)[C@H](c1ccc(OCCO)cc1)N1[C@H](c3ccccc3)[C@H](c3ccccc3)OC(=O)[C@H]1[C@@H]2C(=O)NC[C@H](O)c1ccccc1`: the z-score in [1] was 0.588 (inactive); in [3] it was 3.79 (inactive); in assay [4], 1.54 (inactive); in assay [5], 1.69 (inactive); in [6], 1.17 (inactive); in assay [7], 0.22. Also, the z-score was 1.53 (inactive) in assay [8], 1.26 (inactive) in [9] and 1.17 in assay [10]. Besides, in assay [2], the composite z-score was -0.0533.
As to `[N-]=[N+]=NCc1ccccc1C[C@]1(C(=O)NCCN2CCOCC2)N=C(c2ccc(OCCCO)cc2)O[C@H]1c1ccccc1CN=[N+]=[N-]`, the z-score was 1.26 (inactive) in [1]; 20.7 (active) in assay [3]; 3.07 (inactive) in assay [4]; 0.58 (inactive) in [5]; 0.669 (inactive) in assay [6]; 2.75 in assay [7]. Besides, the z-score in assay [8] was -4.56 (inactive); in [9], -2.27 (inactive); in assay [10], -1.27. Moreover, the composite z-score in [2] turned out to be 0.453.
